Experimental data as given in PubChem BioAssay (EPA / NIEHS).
Calls of active or inactive are those of the source. How the source made its calls: active means hit-call score of the fitted dose curve at least 0.9, where 1 is the maximum; inactive means score below 0.9.

Assays:
[1] = BSK_CASM3C_SRB: Viability Assessment in the BioMAP Diversity Plus: CASM3C Assay (AID 2283050); settings: primary human coronary artery smooth muscle cells;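 further: cells exposed to compound for 24 h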
[2] = read-out: Thrombomodulin, THBD (gene 7056); test: BSK_CASM3C_Thrombomodulin: BioMAP Diversity Plus: CASM3C Assay for Thrombomodulin Biomarker Activity (AID 2283051); settings: primary human coronary artery smooth muscle cells; actives raise or lower the signal;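 further: thrombomodulin protein level measured by ELISA 24 h after dosing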
[3] = read-out: Tissue Factor, F3 (gene 2152); test: BSK_CASM3C_TissueFactor: BioMAP Diversity Plus: CASM3C Assay for Tissue Factor Biomarker Activity (AID 2283052); settings: primary human coronary artery smooth muscle cells; actives raise or lower the signal;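 further: cell surface tissue factor protein level read by ELISA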
[4] = read-out: Interferon-gamma inducible Protein 10 (IP10), CXCL10 (gene 3627); test: BSK_hDFCGF_IP10: BioMAP Diversity Plus: hDFCGF Assay for Interferon-gamma inducible Protein 10 (IP10) Biomarker Activity (AID 2283053); settings: primary human foreskin fibroblasts; actives raise or lower the signal
Procedure, shortened: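 Primary foreskin fibroblasts, human; 24 h compound exposure; IP-10 by ELISA; bidirectional fit vs DMSO.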

[5] = read-out: Urokinase-type plasminogen activator receptor (uPAR), PLAUR (gene 5329); test: BSK_CASM3C_uPAR: BioMAP Diversity Plus: CASM3C Assay for Urokinase-type plasminogen activator receptor (uPAR) Biomarker Activity (AID 2283054); settings: primary human coronary artery smooth muscle cells; actives raise or lower the signal;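 further: cell-surface uPAR protein level quantified by ELISA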
[6] = read-out: Vascular cell adhesion molecule 1 (VCAM1), VCAM1 (gene 7412); test: BSK_CASM3C_VCAM1: BioMAP Diversity Plus: CASM3C Assay for Vascular cell adhesion molecule 1 (VCAM1) Biomarker Activity (AID 2283055); settings: primary human coronary artery smooth muscle cells; actives raise or lower the signal;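 further: VCAM-1 protein level quantified by ELISA on the cells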
[7] = read-out: Collagen III, COL3A1 (gene 1281); test: BSK_hDFCGF_CollagenIII: BioMAP Diversity Plus: hDFCGF Assay for Collagen III Biomarker Activity (AID 2283056); settings: primary human foreskin fibroblasts; actives raise or lower the signal
Procedure, shortened: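 hDFCGF primary human dermal fibroblasts; 24 h chemical exposure; collagen III by ELISA; bidirectional curve fit vs DMSO baseline (gain or loss of signal).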

[8] = read-out: Epidermal growth factor receptor (EGFR), EGFR (gene 1956); test: BSK_hDFCGF_EGFR: BioMAP Diversity Plus: hDFCGF Assay for Epidermal growth factor receptor (EGFR) Biomarker Activity (AID 2283057); settings: primary human foreskin fibroblasts; actives raise or lower the signal
Procedure, shortened: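 hDFCGF system, primary human foreskin fibroblasts; compound 24 h; EGFR measured by ELISA; DMSO = negative control/baseline; bidirectional fitting.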

[9] = read-out: Interleukin-8 (IL8), CXCL8 (gene 3576); test: BSK_hDFCGF_IL8: BioMAP Diversity Plus: hDFCGF Assay for Interleukin-8 (IL8) Biomarker Activity (AID 2283058); settings: primary human foreskin fibroblasts; actives raise or lower the signal
Procedure, shortened: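 ELISA read-out of IL-8 from primary human foreskin fibroblast cultures taken 24 h after dosing; values are bidirectional fits relative to DMSO vehicle.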

[10] = BSK_hDFCGF_Proliferation: Cell Proliferation Assessment in the BioMAP Diversity Plus: hDFCGF Assay (AID 2283059); settings: primary human foreskin fibroblasts;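 further: curves fitted for both rise and fall of signal versus DMSO baseline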
Procedure, shortened: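 Sub-confluent human foreskin fibroblast cultures receive test chemical […]. Relative cell number is quantified by sulforhodamine B staining (0.1%, after 10% TCA fixation) at 560 nm, with bidirectional fitting referenced to DMSO.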

[11] = read-out: Macrophage colony-stimulating factor (MCSF), CSF1 (gene 1435); test: BSK_hDFCGF_MCSF: BioMAP Diversity Plus: hDFCGF Assay for Macrophage colony-stimulating factor (MCSF) Biomarker Activity (AID 2283060); settings: primary human foreskin fibroblasts; actives raise or lower the signal
Procedure, shortened: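 ELISA read-out of M-CSF in human dermal foreskin fibroblast cultures, 24 h after chemical dosing; gain or loss of signal fitted bidirectionally relative to DMSO baseline.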

[12] = BSK_hDFCGF_SRB: Viability Assessment in the BioMAP Diversity Plus: hDFCGF Assay (AID 2283061); settings: primary human foreskin fibroblasts;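 further: cells exposed to compound for 24 h before the read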
Procedure, shortened: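 Primary human foreskin fibroblasts; 24 h post-dose; fixed 10% TCA, stained 0.1% SRB, A560 read; total protein as overt cytotoxicity measure; curves fit bidirectionally vs DMSO control.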

[13] = read-out: TIMP metallopeptidase inhibitor 1 (TIMP1), TIMP1 (gene 7076); test: BSK_hDFCGF_TIMP1: BioMAP Diversity Plus: hDFCGF Assay for TIMP metallopeptidase inhibitor 1 (TIMP1) Biomarker Activity (AID 2283062); settings: primary human foreskin fibroblasts; actives raise or lower the signal
Procedure, shortened: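 ELISA readout of TIMP-1 from human dermal foreskin fibroblast cultures 24 h post-dosing. Curves were fitted in both directions against DMSO baseline, with SRB total-protein staining in parallel cultures as a cytotoxicity check.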

[14] = read-out: Monokine induced gamma interferon (MIG), CXCL9 (gene 4283); test: BSK_hDFCGF_MIG: BioMAP Diversity Plus: hDFCGF Assay for Monokine induced gamma interferon (MIG) Biomarker Activity (AID 2283063); settings: primary human foreskin fibroblasts; actives raise or lower the signal
Procedure, shortened: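 Fibroblasts (human foreskin, primary) dosed, 24 h, MIG by ELISA; fit bidirectional vs DMSO.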

[15] = read-out: Matrix Metallopeptidase 1 (MMP1), MMP1 (gene 4312); test: BSK_hDFCGF_MMP1: BioMAP Diversity Plus: hDFCGF Assay for Matrix Metallopeptidase 1 (MMP1) Biomarker Activity (AID 2283064); settings: primary human foreskin fibroblasts; actives raise or lower the signal
Procedure, shortened: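 Primary human foreskin fibroblasts in the hDFCGF system were dosed with test chemical, and MMP1 was measured by ELISA 24 h later. Values come from bidirectional curve fitting against the DMSO baseline.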

[16] = read-out: Vascular cell adhesion molecule 1 (VCAM1), VCAM1 (gene 7412); test: BSK_hDFCGF_VCAM1: BioMAP Diversity Plus: hDFCGF Assay for Vascular cell adhesion molecule 1 (VCAM1) Biomarker Activity (AID 2283065); settings: primary human foreskin fibroblasts; actives raise or lower the signal
Procedure, shortened: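 ELISA read-out of VCAM-1 on human skin fibroblasts, 24 h post-dose; gain or loss of signal fitted bidirectionally against DMSO baseline.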

[17] = read-out: Plasminogen activator inhibitor-1 (PAI1), SERPINE1 (gene 5054); test: BSK_hDFCGF_PAI1: BioMAP Diversity Plus: hDFCGF Assay for Plasminogen activator inhibitor-1 (PAI1) Biomarker Activity (AID 2283066); settings: primary human foreskin fibroblasts; actives raise or lower the signal
Procedure, shortened: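 Primary dermal fibroblasts (human foreskin), hDFCGF system; compound 24 h; PAI-1 by ELISA; bidirectional fit vs DMSO control.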

[18] = read-out: Intercellular Adhesion Molecule 1 (ICAM1), ICAM1 (gene 3383); test: BSK_KF3CT_ICAM1: BioMAP Diversity Plus: KF3CT Assay for Intercellular Adhesion Molecule 1 (ICAM1) Biomarker Activity (AID 2283067); settings: primary human keratinocytes with fibroblasts; actives raise or lower the signal
Procedure, shortened: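 ELISA readout of ICAM-1; KF3CT human skin co-culture (keratinocytes + foreskin fibroblasts), 24 h post-dose; gain/loss fit vs DMSO baseline.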

[19] = BSK_KF3CT_SRB: Viability Assessment in the BioMAP Diversity Plus: KF3CT Assay (AID 2283069); settings: primary human keratinocytes with fibroblasts;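 further: total protein by sulforhodamine B staining as a cytotoxicity measure; read 24 h after compound addition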
Procedure, shortened: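 Human primary keratinocyte plus foreskin fibroblast co-culture exposed to chemicals for 24 h. Total protein measured by 0.1% sulforhodamine B staining after 10% TCA fixation, read at 560 nm; bidirectional fitting versus DMSO baseline.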

[20] = read-out: Interferon-gamma inducible Protein 10 (IP10), CXCL10 (gene 3627); test: BSK_KF3CT_IP10: BioMAP Diversity Plus: KF3CT Assay for Interferon-gamma inducible Protein 10 (IP10) Biomarker Activity (AID 2283068); settings: primary human keratinocytes with fibroblasts; actives raise or lower the signal
Procedure, shortened: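 ELISA read-out of IP-10 after 24 h chemical dosing of human skin primary co-culture (keratinocytes, foreskin fibroblasts). Gain or loss of signal relative to DMSO, bidirectional curve fit.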

Measured: AC50

C[C@]12C=CC(=O)C=C1CC[C@H]1[C@@H]3C[C@@H](O)[C@](O)(C(=O)CO)[C@@]3(C)C[C@H](O)[C@@]12F
active: [2] 3.97 µM | [3] 149 nM | [10] 818 nM | [11] 580 nM | [15] 148 nM
not listed: [20]
inactive: all other assays above

CCCCOC(=O)c1ccccc1
inactive: all assays above

CCCCCCOC(=O)CC(CC(=O)OCCCCCC)(OC(=O)CCC)C(=O)OCCCCCC
not listed: [8]
inactive: all other assays above
